Assay outcomes: PubChem BioAssay, several laboratories
A selection: hits, their analogues and other compounds. The true share with any hit is near 0.29%.
BH1578 lux ind: inducers of Vibrio cholerae quorum light production without autoinducers, primary screen, BH1578 luxS cqsA deficient, single point. V. cholerae BH1578 lux reporter, luminescence, 6 h. activation, % at 18.7 µM. 350,000 compounds, 0.16% hits. AID 588436, 2011; in the data active = activation mostly above about 9.7%, no sharp cut-off
Yp Topo-I inh: Yersinia pestis topoisomerase I inhibitors, primary screen, biochemical, cleavage product accumulation, plate reader, single point. DNA topoisomerase I (Yersinia pestis CO92). Y. pestis Topo-I cleavage product accumulation. activity, % at 10 µM. 360,000 compounds, 0.064% hits. AID 504884, 2011; in the data active = activity above about 50%, passing the limit was not always enough
Mtb hypoxia rep: PubChem AID 1159583. M. tuberculosis hypoxia-regulated fluorescent reporter, fluorescence. fluorescence inhibition, % (no concentration beside the values). 300,000 compounds, 0.1% hits; in the data active = fluorescence inhibition mostly above about 23%, no sharp cut-off; inactive = mostly below about 17%
Active calls of the source: *; i = inactive; x = no result given; + = active, no number.

SMILES | BH1578 lux ind | Yp Topo-I inh | Mtb hypoxia rep
O=C(C[C@H]1C/C=C\CC[C@H](Cc2ccc(F)cc2)C(=O)O[C@@H](c2ccccc2)CNC1=O)N[C@@H](CO)Cc1ccccc1 | 1 | 89* | x
COc1ccc(CNC(=O)COC(=O)CON=C(C)c2ccc3c(c2)OCO3)cc1 | x | x | 2
Clc1cccc(CSc2nnc(-c3sccc3-n3cccc3)o2)c1 | 0 | 58* | x
Cc1nc2ncnn2c(C)c1Cc1cccc(F)c1 | 0 | 4 | 16
CN1CCC/C1=C/C=C1\SC(=S)NC1=O | i | 3 | 41*
CC(=NNc1ccc2nncn2n1)c1ccco1 | x | x | 6
O=C(CC(=O)NN=Cc1c(F)cccc1Cl)NCc1ccccc1 | x | x | 1
CC12CN3CC(C)(CN(C1)C3c1cccnc1)C2=O (configuration not stated) | 3 | 1 | x
O=C(COC(=O)CCc1ccccc1)Nc1ncc(Cl)cc1Cl | 0 | 15 | 10
Cn1c(COc2ccc(Cl)cc2)nnc1SCC(=O)NC1CC1 | i | -2 | 34*
Cn1c(CC(=O)NNC(=O)c2ccc(F)cc2F)nc2ccccc21 | 0 | -3 | 2
CN(C)CCSc1nc2cc(S(=O)(=O)N3CCCCC3)ccc2o1 | i | 10 | 35*
CN1C2CCCC1CC(NC(=O)c1nn(C)c3ccccc13)C2 (configuration not stated) | x | x | 5
CCN(CC)C(=O)c1ccc2c(=O)n(Cc3ccc4c(c3)OCO4)c(=S)[nH]c2c1 | 0 | 1 | 14
CC(=O)Nc1ccc(C(=O)N2CCCc3ccccc32)cc1 | i | 0 | 5
C=CCc1cccc(C=Nn2cnnc2)c1O | x | x | -10
O=C(NCc1cccc(Cl)c1)c1cccc(S(=O)(=O)N2CCCC2)c1 | i | 12 | -4
C(=Nc1ccccc1)c1ccc[nH]1 | i | 10 | 3
CCCCN(CCCC)C(=O)C1(P(=O)(c2ccccc2)c2ccccc2)CCC1 | i | 55* | 4
Nc1c(Cl)cc(C2=NCCn3c2c2ccc([N+](=O)[O-])cc2[n+]3[O-])cc1Cl | 1 | -2 | 45*
CCCc1ccc(C(O)c2ncc(-c3ccc(OC)cc3)[nH]2)cc1 (configuration not stated) | i | -13 | x
N#CC1(Nc2cccc(Br)c2)C(=O)Nc2ccccc21 (configuration not stated) | 0 | -3 | 16
COc1cccc(-c2c(-c3cc(OC)cc(OC)c3)n(C)c3ccc(-c4cnc(N5CCOCC5)nc4)cc23)c1 | -1 | 9 | 45*
N#Cc1c(N=Cc2ccco2)sc2c1CCCCC2 | x | x | 9
Cc1ccc([N+](=O)[O-])cc1-c1[nH]c(-c2ccc(O)c(O)c2)nc1-c1ccccc1 | 25* | 1 | -1
SMILES | BH1578 lux ind | Yp Topo-I inh | Mtb hypoxia rep
C=CCSc1nc2ccccc2c(=O)n1Cc1ccccc1 | 0 | 0 | 10
C=CCOc1ccc(/C=C/C(=O)OCC(=O)NCCCc2ccccc2)cc1 | -1 | 53* | 7
CC(NCc1ccc(Cl)cc1Cl)C(O)c1ccccc1 (configuration not stated) | 1 | 3 | -1
C/C=C/C(=O)Nc1cccc(C2=NOC3(C2)C[C@@H](C(N)=O)N(C(=O)c2cc([N+](=O)[O-])cc([N+](=O)[O-])c2)C3)c1 (some centres not stated) | i | -13 | x
CC(C)N(Cc1nc(-c2ccc(Cl)cc2)no1)C(=O)C12CC3CC(CC(C3)C1)C2 | 4 | -3 | x
NC(=O)CCC1NC(=O)C2CCCN2C(=O)c2cc([N+](=O)[O-])cc(I)c2NCCCC(C(N)=O)NC1=O (configuration not stated) | x | x | 17
COc1ccc(CNS(=O)(=O)CCNCc2ccccc2OC)cc1 | 0 | 12 | x
CCCCNc1c(C(=O)OCC)c(=O)[nH]c2ccccc12 | 0 | -1 | x
CCn1c(COc2ccccc2)nnc1SCC(=O)Nc1cc(C)ccc1OC | i | 3 | 10
CCCCn1nnnc1SCC(=O)c1ccc(C)c(C)c1 | -7 | 52* | x
O=Cc1c(N2CCSCC2)nc2ccccn2c1=O | -1 | 4 | 40*
COc1ccc(C=Cc2ccccc2)cc1C1C2C=CCC[C@@]2(C)C(=O)N1Cc1ccccc1 (some centres not stated) | x | x | 13
CCOc1ccc(CCNC(=O)COC(=O)Cc2c[nH]c3ccccc23)cc1OCC | -1 | 10 | 2
NC(N)=NN=Cc1ccccc1 | x | x | 3
Cc1ccc(NC(CSC(N)=O)=NS(=O)(=O)c2ccccc2)cc1 | x | x | 4
CCn1nc(C(=O)Nc2cccc(S(=O)(=O)N3CCCC3)c2)c2ccccc2c1=O | 1 | 22 | 23*
CC(C)CC(=O)Nc1ccc(S(=O)(=O)N2CC3CC(C2)c2cccc(=O)n2C3)cc1 (configuration not stated) | i | -1 | 10
COc1ccccc1Oc1ccc(S(=O)(=O)N2CCOCC2)cc1S(=O)(=O)N1CCOCC1 | x | -8 | 15
CCCn1nnc(NC(=O)c2ccccc2Cl)n1 | i | -4 | -1
N#Cc1ccc(C23CC4(C2)C(CN(Cc2ccc(-c5ccccc5)cc2)C4c2ccccc2)C3c2ccc(C(F)(F)F)cc2)cc1 (configuration not stated) | x | x | 8
Cc1cnc(NC(=O)C2CC=CCC2)s1 (configuration not stated) | 0 | -2 | -11
CCCCCCCCN1[C@@H](CC(C)=O)c2cc(C(F)(F)F)ccc2S1(=O)=O | 1 | 66* | 3
Cc1ccc(C)c(OCC(=O)NN=Cc2c(C)nn(-c3ccccc3)c2Cl)c1C | x | x | -2
Brc1cc(Br)c2nc3c(cc2c1)CCC3 | -1 | 0 | 54*
CCNC(=O)CSc1nnc(-c2cc(-c3ccc(Cl)cc3)nc3ccccc23)o1 | i | -8 | 0
SMILES | BH1578 lux ind | Yp Topo-I inh | Mtb hypoxia rep
COc1ccc(S(=O)(=O)N2CCN(C(=O)C3CC(=O)N(c4ccccc4F)C3)CC2)cc1OC (configuration not stated) | 0 | 0 | 31*
COc1ccccc1NC(=O)C(C)Sc1nnc2ccccn12 (configuration not stated) | i | 7 | 5
O=C(CCC1N=C2c3ccccc3N=C(SCc3ccc(F)cc3)N2C1=O)NCc1ccco1 (configuration not stated) | 0 | 23 | 21
COc1cc(C=Nn2c(C3CCCCC3)n[nH]c2=S)cc(OC)c1O | x | x | 7
O=C(Nc1ccc(Cl)c(Cl)c1)N1CCC(N2CCCCC2)CC1 | + | -13 | 9
CCN(CC)CCCNc1nc2cc(OC)c(OC)cc2c2nc(-c3cccnc3)nn12 | -5 | -19 | 39*
COc1ccc(C(C)=NNC(=O)CNC(=O)c2cccnc2)c(OC)c1 | x | x | 11
Cc1nc2ccccc2nc1N1CCCCC1 | -1 | 2 | 2
O=c1c2ccccc2nc(SCc2ccccc2Cl)n1Cc1ccccc1 | 26* | 2 | 5
CC1(C)CC(=O)C(C=Nc2ccccn2)=C(O)C1 | x | x | 1
Cc1ccc2c(Cl)c(C)c(N3CCCCC3)nc2n1 | 0 | 50* | 3
